Results taken from PubChem BioAssay (Tox21).
A number with no mark means an inactive call. Results filed as inconclusive are left out. Entries that show only a call come without a potency. Active and inactive are the calls of the source. Calls come from the whole dose curve; as a rule, active = well fitted curve in the direction sought with a large enough effect in the repeat runs; inconclusive = weak or mixed curves; inactive = no such curve, though single readings can be large; an effect the other way counts as inactive or inconclusive.

Tests used:
[1] = Caspase-3/7 induction in CHO-K1 cells by small molecules, qHTS assay (AID 1346980); note: nearly all actives have a fitted effect of over 15% in size
Outline: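 Wild-type CHO-K1 cells exposed to compounds for 17hr at 37 C, 5% CO2. Caspase-3/7 activity then measured by Caspase-Glo 3/7 luminescence after 30min at room temperature.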

[2] = Caspase-3/7 induction in HepG2 cells by small molecules, qHTS cell viability counter screen (AID 1346981); note: series mostly up to about 92 µM; nearly all actives have a fitted effect of over 30% in size
Outline: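 Treatment of HepG2 cells with DMSO-delivered compounds ran 16 hr at 37 C following a 5-hr pre-incubation of 2,000 cells/well. CellTiter-Fluor fluorescence, read after 1 hr, served as the viability measure in a qHTS format.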

[3] = molecular target: Nuclear receptor subfamily 1 group I member 2 (Homo sapiens) (UniProt O75469); assay: Human pregnane X receptor (PXR) small molecule agonists, qHTS assay (AID 1346982); note: nearly all actives have a fitted effect of over 35% in size; note: potency is the fitted concentration of half-maximal effect
Outline: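 Stable HepG2 line reporting PXR-mediated CYP3A4 expression via luciferase. Treatment: 24 hr with compounds in DMSO at 37 C. Detection: ONE-Glo luminescence.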

[4] = molecular target: Nuclear receptor subfamily 1 group I member 2 (Homo sapiens) (UniProt O75469); assay: CYP3A4 induction through human pregnane X receptor (PXR) by small molecules, qHTS assay (AID 1346984); note: nearly all actives have a fitted effect of over 40% in size
Outline: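 After 24 h at 37C with compound, DPX-2 cells (HepG2, co-transfected PXR response element and CYP3A4 promoter-luciferase) got 3uM final P450-Glo Luciferin-IPA for 3 h; One-Glo luminescence followed.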

[5] = molecular target: Cytochrome P450 2D6 (Homo sapiens) (UniProt P10635); assay: Cytochrome P450 Family 2 Subfamily D Member 6 (CYP2D6) small molecule antagonists: luciferase reporter qHTS assay (AID 1671196); note: nearly all actives have a fitted effect of over 50% in size; note: potency is the fitted concentration of half-maximal effect
Outline: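 Chemicals tested for interference with CYP2D6 activity; proluciferin substrate, NADPH regeneration, 1 h at room temperature, luminescent detection.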

[6] = molecular target: Cytochrome P450 2C19 (Homo sapiens) (UniProt P33261); assay: Cytochrome P450 Family 2 Subfamily C Member 19 (CYP2C19) small molecule antagonists: luciferase reporter qHTS assay (AID 1671197); note: nearly all actives have a fitted effect of over 65% in size; note: potency is the fitted concentration of half-maximal effect
Outline: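 CYP2C19 P450-Glo, 1536-well qHTS. Cpd + enzyme/proluciferin substrate 10 min RT; + NADPH regen, 37C 1 h; stop with luciferin detection reagent, 20 min RT, luminescence (RLU). Pos ctrl ketoconazole.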

[7] = molecular target: Cytochrome P450 2C9 (Homo sapiens) (UniProt P11712); assay: Cytochrome P450 Family 2 Subfamily C Member 9 (CYP2C9) small molecule antagonists: luciferase reporter qHTS assay (AID 1671198); note: nearly all actives have a fitted effect of over 50% in size; note: potency is the fitted concentration of half-maximal effect
Outline: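 P450-Glo proluciferin substrate with CYP2C9 enzyme; 10 min RT preincubation, then NADPH regeneration 1 h at 37C; luciferin detection reagent 20 min RT, luminescence in relative luminescence units.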

[8] = molecular target: Nuclear receptor subfamily 1 group I member 2 (Homo sapiens) (UniProt O75469); assay: Human pregnane X receptor (PXR) activation by small molecules, qHTS assay (AID 1346985); note: nearly all actives have a fitted effect of over 40% in size
Outline: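 DPX-2 cells (HepG2 co-transfected with a PXR response element and a CYP3A4-promoter luciferase construct) were seeded at 2,000 per well, rested 5 hr at 37C, then exposed to DMSO-dissolved compounds for 24 hr. Activation was read as luciferase luminescence.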

[9] = molecular target: Nuclear receptor subfamily 1 group I member 2 (Rattus norvegicus) (UniProt Q9R1A7); assay: Rat pregnane X receptor (rPXR) activation by small molecules, qHTS assay (AID 1346983); conditions: rPXR luciferase reporter cells, One-Glo luminescence, 24 h; active compounds read high; note: nearly all actives have a fitted effect of over 20% in size
Outline: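 Cell-based rPXR activation assay: rPXR cells, 2,000 per well, rested 5hr at 37 C, then exposed to compounds in DMSO for 24 hr at 37 C. Luciferase activity read by One-Glo luminescence after 30 min at room temperature.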

[10] = Caspase-3/7 induction in CHO-K1 cells by small molecules, qHTS cell viability counter screen (AID 1346979); note: nearly all actives have a fitted effect of over 35% in size
Outline: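 Multiplexed with Caspase-Glo 3/7 in CHO-K1 cells, this counter screen added CellTiter-Fluor after 16hr of compound exposure and recorded fluorescence 1hr later.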

Sequence of Cytochrome P450 2D6 (Homo sapiens) (P10635 whole entry, looked up): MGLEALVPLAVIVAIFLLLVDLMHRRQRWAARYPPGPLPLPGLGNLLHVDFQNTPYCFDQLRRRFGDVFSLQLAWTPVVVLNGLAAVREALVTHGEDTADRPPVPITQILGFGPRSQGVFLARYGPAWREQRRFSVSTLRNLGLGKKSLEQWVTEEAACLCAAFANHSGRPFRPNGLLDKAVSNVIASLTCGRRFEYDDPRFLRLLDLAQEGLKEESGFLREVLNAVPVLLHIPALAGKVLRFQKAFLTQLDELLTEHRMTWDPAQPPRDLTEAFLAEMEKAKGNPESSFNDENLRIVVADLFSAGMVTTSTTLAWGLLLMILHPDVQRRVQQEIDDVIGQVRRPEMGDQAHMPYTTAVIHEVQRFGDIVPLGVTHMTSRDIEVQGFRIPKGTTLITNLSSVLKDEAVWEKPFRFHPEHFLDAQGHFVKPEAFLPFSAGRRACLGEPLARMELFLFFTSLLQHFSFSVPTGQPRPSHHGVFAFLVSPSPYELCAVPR
Sequence of Cytochrome P450 2C19 (Homo sapiens) (P33261 whole entry, looked up): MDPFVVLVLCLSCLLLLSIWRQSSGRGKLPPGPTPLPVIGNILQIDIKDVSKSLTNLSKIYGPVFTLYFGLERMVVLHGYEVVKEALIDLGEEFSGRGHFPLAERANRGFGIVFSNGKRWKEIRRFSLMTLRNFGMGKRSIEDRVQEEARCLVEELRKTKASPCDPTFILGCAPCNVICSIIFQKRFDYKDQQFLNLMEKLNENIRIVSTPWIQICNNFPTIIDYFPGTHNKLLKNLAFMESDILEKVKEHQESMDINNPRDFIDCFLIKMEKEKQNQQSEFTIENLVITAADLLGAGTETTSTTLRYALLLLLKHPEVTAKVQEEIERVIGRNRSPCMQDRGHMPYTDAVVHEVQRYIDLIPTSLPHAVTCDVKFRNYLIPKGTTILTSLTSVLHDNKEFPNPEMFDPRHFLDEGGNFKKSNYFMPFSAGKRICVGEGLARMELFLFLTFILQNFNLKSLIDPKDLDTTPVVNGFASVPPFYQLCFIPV
Sequence of Cytochrome P450 2C9 (Homo sapiens) (P11712 whole entry, looked up): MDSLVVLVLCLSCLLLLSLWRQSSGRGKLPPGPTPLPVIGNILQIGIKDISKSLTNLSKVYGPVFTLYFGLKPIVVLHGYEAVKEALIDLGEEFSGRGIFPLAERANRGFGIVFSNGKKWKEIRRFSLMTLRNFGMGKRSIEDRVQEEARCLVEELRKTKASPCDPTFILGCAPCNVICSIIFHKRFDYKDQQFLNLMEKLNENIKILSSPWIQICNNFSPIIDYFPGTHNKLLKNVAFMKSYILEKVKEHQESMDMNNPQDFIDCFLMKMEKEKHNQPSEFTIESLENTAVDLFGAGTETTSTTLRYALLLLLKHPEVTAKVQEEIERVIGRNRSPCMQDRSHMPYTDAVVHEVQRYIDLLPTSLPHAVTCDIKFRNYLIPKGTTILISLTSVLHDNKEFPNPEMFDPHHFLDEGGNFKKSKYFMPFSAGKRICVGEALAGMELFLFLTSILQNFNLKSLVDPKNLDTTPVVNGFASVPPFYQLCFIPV
Sequence of Nuclear receptor subfamily 1 group I member 2 (Homo sapiens) (O75469 whole entry, looked up): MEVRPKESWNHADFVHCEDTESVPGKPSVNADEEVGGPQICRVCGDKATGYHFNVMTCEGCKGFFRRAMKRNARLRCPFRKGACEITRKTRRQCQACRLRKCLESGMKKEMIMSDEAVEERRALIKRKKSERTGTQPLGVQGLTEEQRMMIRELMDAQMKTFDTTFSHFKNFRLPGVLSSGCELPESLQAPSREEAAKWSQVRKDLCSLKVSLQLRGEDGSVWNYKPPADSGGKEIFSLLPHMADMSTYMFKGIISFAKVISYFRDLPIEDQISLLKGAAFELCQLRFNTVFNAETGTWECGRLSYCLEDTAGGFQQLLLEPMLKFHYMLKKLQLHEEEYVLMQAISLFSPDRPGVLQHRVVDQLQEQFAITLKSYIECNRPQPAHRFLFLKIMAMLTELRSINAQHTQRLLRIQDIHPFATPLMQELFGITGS
Sequence of Nuclear receptor subfamily 1 group I member 2 (Rattus norvegicus) (Q9R1A7 whole entry, looked up): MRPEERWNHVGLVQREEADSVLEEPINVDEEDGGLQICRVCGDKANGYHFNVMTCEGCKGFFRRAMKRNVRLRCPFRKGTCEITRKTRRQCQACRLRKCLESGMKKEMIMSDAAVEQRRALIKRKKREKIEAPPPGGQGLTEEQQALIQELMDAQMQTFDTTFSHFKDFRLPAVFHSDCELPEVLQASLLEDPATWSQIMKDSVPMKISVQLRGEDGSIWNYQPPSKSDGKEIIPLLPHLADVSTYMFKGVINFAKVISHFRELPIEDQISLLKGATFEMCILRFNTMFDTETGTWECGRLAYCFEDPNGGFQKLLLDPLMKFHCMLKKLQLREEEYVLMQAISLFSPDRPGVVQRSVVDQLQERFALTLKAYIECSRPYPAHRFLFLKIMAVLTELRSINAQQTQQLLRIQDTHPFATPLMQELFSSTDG

Row | Compound | Potency [1] | Potency [2] | Potency [3] | Potency [4] | Potency [5] | Potency [6] | Potency [7] | Potency [8] | max activation [9] [%] | Potency [10]
1 | CCC(CC)(CC(=O)Nc1cccc(/C=C/c2nc(C3CCC3)cs2)c1)C(=O)O | inactive | inactive | 23.7 µM (active) | inactive | inactive | inactive | 27.5 µM (active) |  |  | 
2 | CN(C)[C@@H](CCOc1cccc2ccccc12)c1ccccc1 | inactive |  |  |  |  | 0.977 µM (active) | 15.5 µM (active) |  |  | 
3 | C#C[C@]1(O)CC[C@H]2[C@@H]3[C@H](C)CC4=C(CCC(=O)C4)[C@H]3CC[C@@]21C | inactive | inactive |  | inactive |  | 3.89 µM (active) | 13.8 µM (active) | inactive |  | 
4 | [Cl][Pt-2]([Cl])([Cl])[Cl] | inactive | inactive | inactive |  | 40.1 µM (active) | 22.6 µM (active) | 25.3 µM (active) |  |  | 
5 | S=C([S-])NCCNC(=S)[S-].S=C([S-])NCCNC(=S)[S-].[Mn+2].[Zn+2] | inactive | inactive | 5.31 µM (active) |  |  | 4.36 µM (active) | 3.09 µM (active) |  |  | 
6 | CC(C(=O)O)c1ccc2c(c1)[nH]c1ccc(Cl)cc12 (stereo not drawn) | inactive | inactive | inactive | inactive | inactive | inactive |  | inactive | -1.86 | 
7 | O=c1c(O)c(-c2ccc(O)cc2O)oc2cc(O)cc(O)c12 | inactive |  |  |  |  | inactive | 21.1 µM (active) |  |  | 
8 | OC12N=C(c3ccccc3)SC1Cc1cc(Cl)ccc12 (stereo not drawn) | inactive |  | 10.9 µM (active) |  |  | 0.126 µM (active) | 0.894 µM (active) |  |  | 
9 | CCCCCC(C)OC(=O)COc1ccc(Cl)c2cccnc12 (stereo not drawn) | inactive | inactive | 24.3 µM (active) |  | inactive | 7.96 µM (active) | 11.2 µM (active) |  |  | 
10 | CCC(C)(CCC(C)C)C(=O)[O][Sn]([CH3])([CH3])[O]C(=O)C(C)(CC)CCC(C)C (stereo not drawn) | inactive | inactive | inactive |  |  | 56.4 µM (active) | 25.2 µM (active) |  |  | 
11 | COc1cccc(OC)c1C(=O)O |  | inactive | inactive |  | inactive | inactive | inactive |  |  | inactive
12 | Nc1ccc(Oc2ccc(Cl)cc2)cc1 | inactive | inactive | 33.6 µM (active) |  | 39.1 µM (active) | 2.47 µM (active) | 12.4 µM (active) |  |  | 
13 | O=S(=O)(O)c1ccccc1/C=C/c1ccc(-c2ccc(/C=C/c3ccccc3S(=O)(=O)O)cc2)cc1 | inactive | inactive | inactive |  | inactive | inactive |  |  |  | 
14 | Oc1cc(Cl)cc(Cl)c1Cl | inactive |  |  |  |  | inactive |  |  |  | 
15 | O=C(/C=C/c1ccc(O)c(O)c1)O[C@@H](C(=O)O)[C@@H](OC(=O)/C=C/c1ccc(O)c(O)c1)C(=O)O | inactive | inactive | inactive |  | 31.7 µM (active) | inactive | inactive |  |  | 
16 | c1ccc(C(O[C@@H]2CCCN(CCc3ccc4c(c3)OCO4)C2)c2ccccc2)cc1 | inactive |  | inactive |  | 2.52 µM (active) | 35.6 µM (active) | 17.8 µM (active) |  |  | 
